In the library only some 1.5% were active in any assay of this set; here they are far more common.
PvdQ inh: P. aeruginosa PvdQ acylase inhibition. purified PvdQ acylase, fluorescence plate reader. inhibition, % at 10 µM. hit rate 0.063% among 340,000; in the data active = inhibition above about 30%, passing the limit was not always enough; inconclusive = no clear call, values can overlap the other calls;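 also: 0% = vehicle neutral wells and 100% = reference inhibitor wells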
RAD52 inh: inhibitors of human RAD52 DNA annealing. P43351. recombinant RAD52 DNA annealing, FRET fluorescence. inhibition, % at 18.7 µM. hit rate 0.46% among 360,000. AID 651710;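 active = every replicate showing at least 50% inhibition; inconclusive = mean inhibition at least 50% but not in every replicate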
Glyco luc inh: blocks N-linked glycosylation in D54 reporter cells; D54 ERlucT glycosylation luciferase reporter, 24 h; percent of 100 nM tunicamycin response; reporter increase, % at 12.5 µM; AID 588692; hit rate 0.23% among 360,000;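 active = mean luciferase reporter signal, scaled so untreated is 0 and the glycosylation-blocking control 100, at or above a set limit in every replicate; inconclusive = mean reaches the limit but not every replicate does; inactive = mean below the limit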;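 also: luciferase carries N-glycosylation sites so blocking glycosylation raises the light; 0% = median of neutral control wells and 100% = median of 100 nM tunicamycin wells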
dFosB act: enhances mouse delta FosB homodimer DNA binding. purified delta FosB, TAMRA-CDK5 oligo fluorescence polarization; percent of positive-control signal above neutral wells. activation, % at 25 µM. hit rate 0.99% among 340,000. AID 493131;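 active = mean activation above about 17%, with every replicate also reaching it, limit read from the data, passing the limit was not always enough; inconclusive = only one of the two conditions met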
F508del corr: correctors of CFTR F508del function in bronchial epithelial cells. hit rate 0.36% among 350,000. activity (quench increase), % at 7.58 µM. CFBE cells, YFP halide quenching; stimulated with forskolin plus potentiator P3; % fluorescence drop versus neutral controls;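 active = mean added fluorescence quench of at least 8% versus neutral control, with both replicates also reaching 8%; inconclusive = only one of the mean or replicate conditions met; inactive = mean below 8% and not both replicates reaching 8%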;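 also: cells transiently co-express mutant CFTR-F508del with the halide-sensitive YFP; corrector assay measuring rescue of mutant channel to the surface after 24 h compound exposure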
RAD54 inh: RAD54 (human) branch migration inhibition; AID 602329; Q92698; hit rate 0.14% among 360,000; RAD54 Holliday junction branch migration, FAM/BHQ fluorescence; inhibition, % at 10.4 µM;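 active = mean normalized replicate activity at least 40 and at least half of replicates scoring 40 or more; inconclusive = only one of the two criteria met; inactive = mean below 40 and under half of replicates reaching 40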;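 also: 0% = median of neutral control wells and 100% = median of positive control wells; inhibitors cause a drop in the FAM fluorescence signal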
Target sequence (Q92698 whole entry, looked up): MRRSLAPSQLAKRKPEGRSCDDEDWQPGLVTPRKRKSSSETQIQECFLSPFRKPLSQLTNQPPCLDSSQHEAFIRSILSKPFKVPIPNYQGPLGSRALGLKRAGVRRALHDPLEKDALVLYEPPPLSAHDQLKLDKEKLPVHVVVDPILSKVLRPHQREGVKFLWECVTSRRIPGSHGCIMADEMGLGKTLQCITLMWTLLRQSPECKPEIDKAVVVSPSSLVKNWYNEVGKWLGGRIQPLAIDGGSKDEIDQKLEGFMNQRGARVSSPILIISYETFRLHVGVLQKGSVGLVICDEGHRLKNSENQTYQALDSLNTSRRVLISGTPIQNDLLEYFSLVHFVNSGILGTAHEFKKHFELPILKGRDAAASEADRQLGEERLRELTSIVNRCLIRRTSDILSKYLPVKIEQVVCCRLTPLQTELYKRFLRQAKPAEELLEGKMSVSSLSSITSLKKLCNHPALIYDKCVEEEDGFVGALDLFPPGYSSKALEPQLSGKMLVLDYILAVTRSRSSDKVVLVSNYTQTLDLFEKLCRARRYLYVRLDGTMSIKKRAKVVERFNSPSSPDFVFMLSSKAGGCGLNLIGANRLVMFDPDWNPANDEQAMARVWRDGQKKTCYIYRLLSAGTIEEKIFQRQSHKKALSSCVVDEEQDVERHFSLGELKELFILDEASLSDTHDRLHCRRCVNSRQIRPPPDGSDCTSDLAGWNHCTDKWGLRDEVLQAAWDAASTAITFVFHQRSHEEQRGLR
* = called active by the depositor; i = inactive; ? = inconclusive; . = no result given; ! = not confirmed by another sample.

SMILES	PvdQ inh	RAD52 inh	Glyco luc inh	dFosB act	F508del corr	RAD54 inh
CC1(C)Cc2c(sc3nnn(CC(=O)Nc4ccccc4)c(=O)c23)CO1	-5	-29	-2	-20	0	-16
COc1ccc(Nc2nc(NCc3ccco3)nc(N/N=C/c3ccccc3)n2)cc1	-14	.	-1	29*	.	-4
c1ccc2c(c1)CC/C2=N/Nc1nc2ccccc2[nH]1	-10	-10	-11	31*	1	2
COc1cc(/C=C/C(=O)c2ccc3c(c2)OCO3)cc(Cl)c1O	-5	-82	3	-14	9.7*	-74
C[C@@H]1CN([C@@H](C)CO)C(=O)c2cc(NS(=O)(=O)c3cn(C)cn3)ccc2O[C@@H](C)CCCCO[C@@H]1CN(C)C(=O)C1CCCCC1	.	0	.	.	-1	1
C[C@H]1CCCCO[C@H](CN(C)Cc2ccncc2)[C@@H](C)CN([C@@H](C)CO)C(=O)c2cc(NC(=O)Nc3ccc(C(F)(F)F)cc3)ccc2O1	.	57*	.	.	2	-7
COc1ccc(NC(=O)N(C)C[C@@H]2Oc3ccc(NC(=O)Nc4ccc5c(c4)OCO5)cc3C(=O)N([C@@H](C)CO)C[C@H]2C)cc1	.	9	.	.	-2	-10
O=C(CSCc1ccco1)N1CCc2ccccc21	86*	.	-6	-9	.	-7
Cn1c(=O)c(NC2CCCCC2)c2c3c(cccc31)C(=O)c1ccccc1-2	-5	i	-8	-11	16*	.
C[C@H]1CN([C@@H](C)CO)C(=O)c2cccc(NS(=O)(=O)c3cccs3)c2O[C@@H]1CN(C)Cc1ccc(C(=O)Nc2ccccc2N)cc1	.	-5	.	.	0	.
CCSC(=O)N1c2ccc(OC)cc2C=CC1C#N (stereo unspecified)	-1	-93	5	-6	15*	.
CC(C)C1S/C(=N/N=C/c2ccco2)NC1=O (stereo unspecified)	-13	.	1	-2	.	2
C=CCOC(=O)[C@H]1[C@@H]2C(=O)O[C@@H](c3ccccc3)[C@@H](c3ccccc3)N2[C@@H](c2ccc(OCCOC(=O)[C@H]3C[C@H]4C(=O)N[C@@H](CC(C)C)C(=O)N4[C@H]3c3cccc(OCCO)c3)cc2)[C@]12C(=O)Nc1ccccc12	.	6	.	.	-4	.
O=C(N/N=C/c1cccnc1)c1cccc(F)c1	-20	-4	-1	2	-3	-6
COc1ccc(NC(=O)N2CCCCN3[C@H](CO)[C@@H](c4ccc(-c5ccccc5F)cc4)[C@H]3C2)cc1	.	52*	.	.	-5	5
C[C@@H]1CCCCO[C@@H](CN(C)Cc2ccc(C(F)(F)F)cc2)[C@H](C)CN([C@@H](C)CO)C(=O)c2cc(NS(C)(=O)=O)ccc2O1	.	.	.	.	-1	-3
CC(Oc1ccccc1Cl)C(=O)Nc1ccc(S(=O)(=O)Nc2nccs2)cc1 (stereo unspecified)	-1	-27	-1	-7	8.7*	-17
CO[C@H]1CN(C)C(=O)c2ccc(NC(=O)C3CC3)cc2OC[C@H](C)N(CC2CCCC2)C[C@@H]1C	.	9	.	.	1	.
COCCNC(=O)[C@@H]1[C@@H](CO)[C@@H]2Cn3c(ccc(-c4ccccc4F)c3=O)[C@H]1N2S(C)(=O)=O	.	12	.	.	.	-1
Cc1c(C(=O)N/N=C/c2c(O)ccc3ccccc23)nnn1-c1nonc1N	2	-25	-7	38*	14*	-7
CCS(=O)(=O)N1CC(=O)N2[C@H](C1)[C@@H](c1ccc(C#CCC(C)C)cc1)[C@@H]2CO	.	-2	.	.	10*	.
COc1ccc2c3c(n(C)c2c1)[C@@H](CO)N(Cc1ccncc1)CC31CCN(C(=O)NC(C)C)CC1	.	-132	.	.	-2	.
CC(C)(C)c1ccc(OCC(=O)Nc2ccncc2)c(Br)c1	1	-1	34*	-6	0	-10
CCC(C)(C)C(=O)O[C@H]1C[C@@H](C)C=C2C=C[C@H](C)[C@H](CC[C@@H]3C[C@@H](O)CC(=O)O3)[C@H]21	6	-3	45*	-6	-2	4
CN(C)CCNC(=O)c1ccccc1-c1ccccc1	-16	.	1	0	.	10
SMILES	PvdQ inh	RAD52 inh	Glyco luc inh	dFosB act	F508del corr	RAD54 inh
O=CNC1(c2ccccc2)CCCCC1	94*	-8	0	-4	1	.
COc1cc(Nc2nc3c(N)cc(C(F)(F)F)cc3nc2-c2ccccc2)cc(OC)c1OC	-13	-19	26*	-3	-5	.
Cc1c(CCOC(=O)CC23CC4CC(CC(C)(C4)C2)C3)sc[n+]1CC(=O)c1ccccc1	-6	62*	0	6	3	.
COc1ccc(-c2nc(Cn3c(SCc4cccc(F)c4)nc4ccncc43)c(C)o2)cc1OC	-7	-19	-3	?	-1	11
CCN1C(=O)CC(N2CCC(C(=O)OC)CC2)C1=O (stereo unspecified)	-13	.	0	4	.	5
O=S(=O)(c1ccccc1F)N1[C@@H]2CNC[C@H]1C2c1ccc(/C=C/c2ccccc2)cc1 (stereo partly specified)	.	52*!	.	.	-1	.
Cc1ccc(Sc2cc(C(=O)NCCN(C)C)c3ccccc3n2)cc1	-6	-2	-7	-15	-2	-4
C[C@@H]1CN([C@@H](C)CO)C(=O)c2cc(NS(C)(=O)=O)ccc2O[C@@H](C)CCCCO[C@@H]1CN(C)S(=O)(=O)c1ccccc1	.	-4	.	.	0	6
Nc1nonc1-n1nnc(C(=O)N/N=C/c2cc(Br)ccc2O)c1CNc1ccccc1	-11	-9	-5	52*	-2	-5
CN(Cc1ccccc1)c1ncnc2ccc(Br)cc12	97*	.	-8	-13	.	-7
O=C(c1cccc(F)c1)N1CC[C@@H]2[C@H](CO)Nc3ccc(-c4ccccc4F)cc3[C@@H]21	.	-30	.	.	11*	-4
O=C(Cn1c(=O)n(-c2ccccc2)c(=O)c2sccc21)NCc1ccccc1	-13	-7	-1	-3	0	0
CCOc1ccc(C(=O)OCCN(CC)CC)cc1	-7	.	-4	-7	.	-4
CCSc1nnc(NC(=O)Cn2cnc3ccccc3c2=O)s1	-13	-14	2	2	-3	1
CCC(=O)Nc1ccc2c(c1)C(=O)N(C)C[C@H](OC)[C@@H](C)CN(C(=O)CC1CC1)[C@@H](C)CO2	.	0	.	.	5	7
O=C(C[C@H]1CC[C@@H]2[C@H](COC[C@H](O)CN2Cc2cocn2)O1)NCc1cccc(F)c1	.	-11	.	.	-2	-5
C[C@H](CO)N1C[C@H](C)[C@@H](CN(C)CC2CC2)Oc2ccc(NS(C)(=O)=O)cc2CC1=O	.	-7	.	.	0	-3
CC(=O)N1CC(=O)N2[C@H](CO)[C@H](c3ccc(C#Cc4cccnc4)cc3)[C@@H]2C1	.	15	.	.	-2	.
COc1ccc(Cl)cc1C(=O)NCCN(C)C	3	.	-2	-4	.	7

Screens: PubChem BioAssay, Broad Institute
